Hits are enriched below; roughly 2.9% of the tested compounds scored in any of these assays.
KKLEB tox: reduces viability of KKLEB cystic fibrosis airway cells; KKLEB CF airway cells viability, ATPlite luminescence, overnight; hits give low values; cells stimulated with P. aeruginosa culture filtrate; activity change (cytotoxicity), % at 5 µM; actives 0.36% (n = 360,000);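 active means corrected activity change at or below -50% at 5 µM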
LMP1 NFkB inh: reduces LMP1-driven NF-kappaB luciferase signal; inhibition, % at 12.5 µM; LMP1-induced NF-kappaB luciferase reporter cells, luminescence; actives 0.69% (n = 350,000); in the data active means inhibition above about 41%; inconclusive means no clear call, values can overlap the other calls
Shn3 3UTR inh: reduces Shn3 3'UTR luciferase signal in osteoblasts. Clone20 osteoblast Shn3 3'UTR firefly luciferase, 24 h. inhibition, % at 12.5 µM. actives 0.52% (n = 360,000);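 active means mean inhibition of at least 75% with every replicate also reaching 75%; inconclusive means mean inhibition at least 75% but some replicate below; inactive means mean inhibition below 75%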
CF NFkB inh: blocks PAF-induced NF-kB reporter in cystic fibrosis cells; KKLEB NF-kB-GFP reporter, GFP fluorescence overnight; inhibition, % at 5 µM; actives 0.86% (n = 360,000); AID 588850;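 active means at least 50% inhibition at 5 µM, scaled per plate between neutral and stimulator controls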;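 further: PAF is a Pseudomonas aeruginosa culture filtrate used as stimulus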
Peg3 prom inh: reduces Peg3 promoter-driven luciferase expression in HeLa. HeLa PEG-Prom luciferase reporter, luminescence, overnight. inhibition, % at 20 µM. actives 1.7% (n = 360,000). AID 588405;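 active means inhibition of at least 50% at 20 µM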
MITF TRPM1 inh: inhibitors of MITF-driven TRPM1 promoter in melanoma cells; inhibition, % at 12.5 µM; SK-MEL-5 TRPM1 promoter luciferase, 24 h; actives 0.83% (n = 330,000);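 active means mean inhibition across replicates of 60% or more, whatever share of single replicates reaches that level; inconclusive means some that reach 60%, reason not given; inactive means mean inhibition across replicates below 60%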
Hits are given with their value; n = inactive; u = inconclusive; x = not tested or not shown; ! = not active in a repeat.

SMILES | KKLEB tox | LMP1 NFkB inh | Shn3 3UTR inh | CF NFkB inh | Peg3 prom inh | MITF TRPM1 inh
CC(=O)NC1=NC(=O)/C(=C/c2cn(C(C)=O)nc2-c2ccccc2)S1 | n | n | n | 57 | n | n
CCOc1ccc(CCn2c(-c3ccco3)nc3ccccc3c2=O)cc1OCC | n | n | n | n | 54 | n
CCn1c2ccccc2c2cc(/C=N/NC(=O)c3ccncc3)ccc21 | n | u | n | n | 62 | n
CC(C1SC(=S)NC1=O)C1SC(=S)NC1=O (centres undefined) | n | n | n | n | n | x
Cc1cccc(C(O)c2ncc(-c3ccc(Cl)cc3)[nH]2)c1C (centres undefined) | n | x | n | n | n | x
CC1CN(C(=O)COC(=O)c2cc(=O)[nH]c3ccccc23)CC(C)O1 (centres undefined) | n | n | n | n | n | x
CN(C)C(=O)COc1ccc2ccc(=O)oc2c1 | n | n | n | n | n | n
FC(F)(F)C1=Nc2cccc3cccc(c23)N1 | n | n | n | n | 111 | n
NS(=O)(=O)c1cccc(NC(=O)COC(=O)c2ccc(S(=O)(=O)N3CCOCC3)cc2)c1 | n | n | n | n | n | n
O=C(c1ccc(Cl)cc1)N1CCN(CCOc2ccccc2)CC1 | n | 47.1 | n | n | n | n
COc1ccc(/C=C/C(=O)NC(=S)NNC(=O)c2cccnc2)cc1 | n | n | n | n | n | n
CCN(CC)c1ccc(N2C(=O)/C(=C/c3cccnc3)SC2=S)cc1 | n | n | n | 56.3 | n | n
C[C@@H]1CN([C@H](C)CO)S(=O)(=O)c2ccc(C#Cc3ccccc3)cc2O[C@H]1CN(C)C(=O)Nc1ccc2c(c1)OCO2 | n | n | n | n | n | x
CC(C)(C)c1ccc(/C=C(\c2nc3ccccc3[nH]2)S(=O)(=O)c2ccccc2)cc1 | -70 | n | 94 | 94 | 104 | 91
COc1cccc(OCc2nc3ncc(Br)cc3[nH]2)c1 | n | n | n | n | n | n
O=C(Nc1ccc(S(=O)(=O)N2CCOCC2)cc1)c1ccc([N+](=O)[O-])o1 | n | n | n | 78 | 101 | n
COc1cc(OC)cc(-c2cc3ccc(OC)cc3cn2)c1 | -55 | n | n | n | n | n
Cc1nc(N2CCN(c3ccccn3)CC2)c2c(C)c(C(=O)N3CCN(c4ccc(F)cc4)CC3)sc2n1 | n | n | n | n | 58 | n
COc1ccc(-c2ccccc2C2=CC(=O)CC(C)(C)C2=O)cc1 | n | n | n | n | n | x
Cc1nc(N2CCN(C(=O)c3ccco3)CC2)c2c3c(sc2n1)CCC3 | n | n | n | n | n | n
O=C1CC2(CCN(C(=O)C(=O)c3c[nH]c4ccccc34)CC2)Oc2ccccc21 | -100 | n | n | 84 | n | n
CN(C)CCN(C)C1CN(Cc2ccccc2)S(=O)(=O)C1 (centres undefined) | n | x | n | n | n | x
O=C(NC(NC(=S)Nc1cccc(Cl)c1)C(Cl)(Cl)Cl)OCc1ccccc1 (centres undefined) | n | n | n | n | 53 | n
Cc1cc(NC(=O)CSc2nc3c(c(=O)n2CCc2ccccc2)SC(C)C3)no1 (centres undefined) | n | 77 | n | n | n | n
CN(C)S(=O)(=O)c1ccc(Cl)c(NC(=O)COC(=O)CNS(=O)(=O)c2c(F)cccc2F)c1 | n | n | n | n | n | n
SMILES | KKLEB tox | LMP1 NFkB inh | Shn3 3UTR inh | CF NFkB inh | Peg3 prom inh | MITF TRPM1 inh
c1ccc(C2=Nn3c(nnc3-c3cccs3)SC2)cc1 | n | n | n | n | n | n
N#Cc1c(NC(=O)/C=C/c2ccco2)sc2c1CCCC2 | -52 | n | n | 62 | n | n
O=C(NCCc1csc(-c2cccnc2)n1)c1ccccc1 | n | n | n | n | n | n
CCCc1cc(=O)c2c(O)ccc(OC)c2o1 | n | 55 | n | n | n | n
O=S(=O)(c1ccc(F)cc1)c1snnc1-c1ccccc1 | n | n | n | n | 74.8 | 66.0
O=C(NCc1ccccc1Cl)c1[nH]c(C(F)(F)F)nc1-c1ccccc1 | n | x | n | n | n | x
CS(=O)(=O)c1ccc(Cl)c(NC(=O)CSc2nc3ccccc3c(=O)n2Cc2ccco2)c1 | -54 | n | n | n | n | n
Cc1cccc(NC2(C(=O)O)CCCC2)c1 | n | n | n | n | n | n
CC(=O)c1cccc(NC(=O)c2ccc(-n3cncn3)c3ccoc23)c1 | n | x | n | n | n | x
O=C(NC(c1ccc(-c2ccccc2)cc1)c1cnccn1)C1CCN(Cc2ccc(Oc3ccccc3)cc2)CC1 (centres undefined) | n | x | n | n | 55.8 | x
CCc1nc2ccc(C(=O)NCCN3CCNC3=O)cn2c1N(CCC(C)C)CCN(C)C | n | x | n | n | n | x
CCn1c(SCC(=O)N/N=C/c2ccc(OC)c(OC)c2)nc2ccccc21 | n | n | n | n | n | n
O=C(O)c1ccccc1C(=O)Nc1ccc(Oc2cccc3ccccc23)cc1 | n | n | n | n | n | 73.1
COc1cc[n+]([O-])cc1[N+](=O)[O-] | n | n | n | n | n | n
CC1=NNC(=O)/C1=C\c1cn(-c2ccccc2)nc1-c1ccc(F)cc1 | -83 | n | n | 91 | 112 | 92
Cc1cc(C)n(-c2nc(NCC(C)O)c3c4c(sc3n2)COC(C)(C)C4)n1 (centres undefined) | n | n | n | n | n | n
CCCCN(CCCC)c1nc(-c2ccncc2)nc2ccccc12 | n | n | n | n | 51.5 | n
CCC[C@H](CN[C@@H](CNC)[C@H](C)CC)NCCc1cc(C(F)(F)F)cc(C(F)(F)F)c1 | n | n | n | n | 99.3 | 103.4
COc1cc(CNCCc2ccc(S(N)(=O)=O)cc2)ccc1OCc1ccc(Cl)cc1 | n | n | n | n | 92 | n
CN1C(=O)C(CC(=O)NC2CCCCC2)SC1=Nc1ccccc1 (centres undefined) | n | 64.3 | n | n | n | n
COC(=O)N(C)C[C@@H]1OCc2cnnn2CCCC(=O)N([C@H](C)CO)C[C@H]1C | n | n | n | n | n | x
CCOc1ccc(NC(=O)c2ccccc2OCC(=O)c2ccc(C)cc2)cc1 | -53 | n | n | n | n | n
CC(C)(NS(=O)(=O)OCC(Cl)(Cl)Cl)c1ccccc1 | n | n | n | n | n | n
CCOC(=O)N1CCC(NC(=O)C2CCCN(Cc3nc(-c4cccc(C)c4)oc3C)C2)CC1 (centres undefined) | n | n | 86 | n | n | 72

Bioassay records (PubChem BioAssay)
